Shown are actives, neighbours in structure and some others; about 3.3% of the full set was active somewhere.
ROMK primary: human ROMK K+ channel modulation, primary screen | P48048 | Tet-inducible ROMK, thallium flux fluorescence; actives lie on both sides | B-score at 10 µM | 130,000 tested, 2% active | AID 1918;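 active = signal ratio slope over the read window, or its plate-corrected B-score, at least 3 SD from the plate mean, either direction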;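 also: B-score of the F/F0 ratio slope over 7 to 12 s after thallium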
WT yeast gro inh: growth inhibition of WT yeast, mitochondrial fusion screen; mitochondrial fusion phenotypic screen, WT strain; inhibition, % at 10 µM; 190,000 tested, 2.1% active; in the data active = inhibition above about 58%; tested in S. cerevisiae
PERK inhibitor: blocks human PERK kinase; Q9NZJ5; CHO PERK-DD fusion, SEAP luminescence translation reporter; inhibition, % at 5.6 µM; 220,000 tested, 0.17% active;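 active = inhibition above the mean inhibition of all tested compounds plus 3 SD, set separately per screening campaign, cut at about 2.9% in these data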;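 also: PERK kinase domain activated by AP20187 dimerizer at 100 nM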
Target sequence (Q9NZJ5 whole entry, looked up, the tested form may be a part): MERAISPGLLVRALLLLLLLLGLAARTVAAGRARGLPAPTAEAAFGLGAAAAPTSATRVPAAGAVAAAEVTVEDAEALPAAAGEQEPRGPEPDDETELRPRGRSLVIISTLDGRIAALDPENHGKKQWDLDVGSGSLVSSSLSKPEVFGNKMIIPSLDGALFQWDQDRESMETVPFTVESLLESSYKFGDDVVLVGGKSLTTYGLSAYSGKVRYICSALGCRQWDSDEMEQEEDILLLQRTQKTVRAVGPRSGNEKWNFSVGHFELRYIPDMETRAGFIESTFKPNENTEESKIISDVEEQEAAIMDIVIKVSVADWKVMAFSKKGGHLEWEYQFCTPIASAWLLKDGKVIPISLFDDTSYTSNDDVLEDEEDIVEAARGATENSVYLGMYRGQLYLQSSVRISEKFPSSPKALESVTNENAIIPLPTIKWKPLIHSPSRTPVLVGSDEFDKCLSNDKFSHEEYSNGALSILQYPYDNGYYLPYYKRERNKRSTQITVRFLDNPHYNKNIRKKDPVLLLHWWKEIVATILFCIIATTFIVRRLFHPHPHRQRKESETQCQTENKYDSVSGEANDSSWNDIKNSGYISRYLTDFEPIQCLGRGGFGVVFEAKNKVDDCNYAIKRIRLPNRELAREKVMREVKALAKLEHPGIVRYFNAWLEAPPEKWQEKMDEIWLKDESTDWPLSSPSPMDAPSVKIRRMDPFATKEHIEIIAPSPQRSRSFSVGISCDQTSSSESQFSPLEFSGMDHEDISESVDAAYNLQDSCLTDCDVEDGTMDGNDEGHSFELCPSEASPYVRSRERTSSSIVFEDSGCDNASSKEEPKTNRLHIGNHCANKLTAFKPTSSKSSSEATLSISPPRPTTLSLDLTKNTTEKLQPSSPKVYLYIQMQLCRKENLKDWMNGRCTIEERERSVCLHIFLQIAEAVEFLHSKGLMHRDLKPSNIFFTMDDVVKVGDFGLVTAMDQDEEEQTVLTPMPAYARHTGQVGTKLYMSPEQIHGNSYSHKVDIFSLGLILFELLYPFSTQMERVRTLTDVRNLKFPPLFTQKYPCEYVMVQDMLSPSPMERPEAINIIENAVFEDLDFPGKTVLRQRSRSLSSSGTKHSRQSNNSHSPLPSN
Arbovirus inh: antivirals against arbovirus infection | inhibition, % at 10 µM | 200,000 tested, 0.37% active | AID 1251 | arbovirus infection cell-based antiviral screen; in the data active = inhibition above about 30%
ROMK retest: human ROMK channel modulation, retest confirmation; shares compounds with ROMK primary; ROMK thallium flux, fluorescence ratio; active compounds read low; normalized thallium flux (F/F0 slope) at 10 µM; 3,000 tested, 54% active; AID 1917;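 active = Flux at 10 µM at least 3 SD below or above vehicle control mean in one or both replicates; inconclusive = no clear call, values can overlap the other calls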
A number is an active result; . = inactive; ? = inconclusive; / = no result given.

SMILES	ROMK primary	WT yeast gro inh	PERK inhibitor	Arbovirus inh	ROMK retest
NC(=O)C1CCN(CC(=O)Nc2ccccc2Sc2ccccc2)CC1	/	.	.	.	0.068
CC(=O)C1=C(O)C(=O)N(CCCCCC(=O)O)C1c1ccc(N(C)C)cc1 (stereo not drawn)	.	.	.	.	/
COc1ccccc1N1CCN(C(=S)NC(=O)/C=C/c2ccccc2)CC1	.	/	.	/	/
CCN1C(=O)S/C(=C/c2c(OCc3ccc(C(=O)O)cc3)ccc3ccccc23)C1=O	3.9	73	.	.	.
Cc1c(Nc2cc(Cl)c3nonc3c2[N+](=O)[O-])c(=O)n(-c2ccccc2)n1C	-4.4	.	.	.	0.04
C=CCN(CC=C)C(=O)c1c(OC)cccc1OC	.	.	.	.	/
COc1ccc(Cn2c(O)c(/C=N/NC(=O)c3cccnc3)c3ccccc3c2=O)cc1	-5.5	.	.	.	0.032
COc1ccccc1N1C(=O)C2C(C(=O)c3ccccc3)=NN(c3ccccc3)C2C1=O (stereo not drawn)	/	/	.	/	0.063
c1ccc(-c2nnc(CSc3nc4ccccc4[nH]3)o2)cc1	/	.	.	.	/
CCOC(=O)C1CCCN(C(=O)c2cn(CC)c(=O)c3cc(OC)c(OC)cc23)C1 (stereo not drawn)	/	.	.	.	.
CS(=O)(=O)N(CC(=O)NCc1ccc2c(c1)OCO2)c1cccc(Cl)c1	.	.	.	.	/
c1cc2c(cn1)cnc1cscc12	2.6	.	.	.	.
Cc1ccccc1C=Nc1ccccc1C(N)=O	2.77	.	.	.	.
Cc1nnc(C)n1/N=C/c1ccccc1	/	.	.	.	/
Cc1csc(SCC(=O)Nc2ccccc2[N+](=O)[O-])n1	-19	.	.	.	?
CCOC(=O)c1sc(NC(=O)CSc2n[nH]c(-c3ccccc3)n2)c(C#N)c1C	/	77	.	.	0.059
Cc1ccc2nc(-c3ccc(NC(=S)NC(=O)C(C)C)cc3)sc2c1	.	.	.	.	/
Cc1ccc(C)c(N2CCN(C(=O)c3ccc(CSc4nc5ccncc5[nH]4)cc3)CC2)c1	-4.2	.	.	.	.
Cc1cccc(OCC(=O)Nc2ccccc2C(=O)N2CCOCC2)c1	3.1	.	.	.	?
CN(C)CCCN1C(=O)c2cccc3c([N+](=O)[O-])ccc(c23)C1=O	-4.8	.	.	.	0.038
O=C(NCCN1C(=O)CSC1=O)c1ccccc1	/	.	.	.	/
COc1cc(/C=C2\SC(=Nc3ccccc3)N(CCc3c[nH]c4ccccc34)C2=O)ccc1OC(C)C(=O)O (stereo not drawn)	/	.	.	.	/
Nc1[nH]n(-c2ccccc2)c(=O)c1N=Nc1ccc2c(c1)OCO2	/	/	.	/	.
O=C(Nc1cccc(S(=O)(=O)c2cccc(NC(=O)C3CC3)c2)c1)C1CC1	.	.	.	.	.
COc1cc(C)c(C(N)=O)c(OC)n1	.	.	.	.	/
SMILES	ROMK primary	WT yeast gro inh	PERK inhibitor	Arbovirus inh	ROMK retest
CCN(CC)S(=O)(=O)c1ccc(Cl)c(NC(=O)COC(=O)c2ccc(O)cc2)c1	.	.	.	.	.
COc1cc(C)nc(NC(=O)COc2ccc(Cl)cc2C)n1	/	.	.	.	?
CCN1CCN(CCNC(=O)c2ccc3c(c2)N(Cc2ccc(F)cc2)C(=O)/C(=C/c2ccccc2)S3)CC1	-3.1	86	.	.	.
Cc1ccc(OCCNC(=O)C(=O)NCc2ccco2)cc1	3	.	.	.	0.1
Cc1ccc(Nc2ccc(NCc3ccccc3)nn2)cc1C	.	.	.	.	/
Oc1c(CN2CCCCC2)cc(COCc2ccccc2)c2cccnc12	-4.5	.	.	.	.
CC12CCC(C(=O)N3CCc4ccccc43)(CC1=O)C2(C)C (stereo not drawn)	/	.	.	.	/
COc1cccc(NCc2ccc([N+](=O)[O-])s2)c1	/	.	.	.	/
CC(C)C(c1nnnn1Cc1ccc(F)cc1)N1CCN(Cc2ccc3c(c2)OCO3)CC1 (stereo not drawn)	-2.3	.	.	.	0.054
O=C(Nc1nnc(C(F)(F)F)s1)c1ccc(Br)s1	-3	63	.	.	.
O=C(N/N=C\c1c(O)ccc2ccccc12)c1ccc(S(=O)(=O)N2CCCCC2)cc1	-3.8	.	.	.	0.051
Cc1cc(C(=O)CSc2nc3ccccc3c(=O)n2C)c(C)n1CC1CCCO1 (stereo not drawn)	-8.5	.	.	.	0.06
CCCCCCOC(=O)C[N+](C)(C)CCOC1CC2CCC1(C)C2(C)C (stereo not drawn)	/	.	.	.	0.045
CCOC(=O)N1CCN(C(=O)C2CCCN(S(=O)(=O)c3cccnc3)C2)CC1 (stereo not drawn)	/	.	.	.	.
O=C(C1CCN(S(=O)(=O)c2cccc3nsnc23)CC1)N1CC=C(c2ccccc2)CC1	/	.	.	.	/
CCOc1ccc2nc(NCCCNC(=O)c3cc(OC)c(OC)c(OC)c3)c(C#N)cc2c1	/	/	.	/	.
O=C(C1CC(Cl)CN1S(=O)(=O)c1ccc(Cl)cc1)N1CCOCC1 (stereo not drawn)	-2	.	.	.	.
COC(=O)Cn1cnc2c(nnn2-c2cccc(Cl)c2)c1=O	/	.	/	.	/
O=[N+]([O-])c1ccc(Sc2n[nH]c(-c3ccc(Cl)cc3Cl)n2)nc1	/	.	.	.	0.06
CCCCCc1ccc(OCCCC[n+]2cccc(C)c2)c(CCCCC)c1	.	.	.	.	/
COc1ccc(-c2csc(NC(=O)c3cccs3)c2C(=O)O)cc1OC	/	.	.	.	/
COc1ccc2c(c1)C(C)=CC(C)(C)N2S(=O)(=O)c1ccc(Br)cc1	.	.	.	.	/
Cn1c(C(=O)NCCN2CCc3ccccc3C2)cc2c(=O)n(C)c3ccccc3c21	/	.	.	.	?
O=C(COC(=O)c1cccs1)Nc1cccc(S(=O)(=O)N2CCOCC2)c1	.	.	.	.	/
COc1ccccc1N1N=C(C(=O)c2ccccc2)C2C(=O)N(c3ccc(Br)cc3)C(=O)C21 (stereo not drawn)	/	/	.	/	0.065
SMILES	ROMK primary	WT yeast gro inh	PERK inhibitor	Arbovirus inh	ROMK retest
O=C1c2cccc3c(N4CCCCC4)ccc(c23)C(=O)N1CCO	-5.3	.	.	.	0.035
O=C1C[C@@H](c2ccc(O[C@@H]3O[C@H](CO)[C@@H](O)[C@H](O)[C@H]3O)cc2)Oc2cc(O)ccc21	.	.	.	.	/
Cc1sc2ncn(CC(=O)NCC3COc4ccccc4O3)c(=O)c2c1S(=O)(=O)N1CCCCC1 (stereo not drawn)	.	.	.	.	/
Cc1ccc(N=Nc2c(O)n(CN3CCOCC3)c3ccccc23)cc1	/	.	.	.	/
CCSc1nc2ccccc2c(=O)n1CCc1ccc(OC)c(OC)c1	/	/	.	/	.
CCN=c1scc(-c2ccc3c(c2)NC(=O)CO3)n1N=C1CCCC1	/	.	.	.	.
CC1(C)CC(=O)C(C=NCCN2CCN(C3CC(=O)N(c4ccc(Cl)c(Cl)c4)C3=O)CC2)=C(O)C1 (stereo not drawn)	-6.7	.	.	.	.
CC(=O)Oc1ccccc1C1OC(=O)c2ccccc2N1C(C)=O (stereo not drawn)	.	.	.	.	.
Cc1ccc(-n2c3c(c(=O)[nH]c2=O)C(NS(=O)(=O)c2ccc(Cl)cc2)(C(F)(F)F)C(=O)N3)cc1 (stereo not drawn)	/	.	.	.	/
O=C1CC(N2CCN(Cc3ccc4c(c3)OCO4)CC2)C(=O)N1c1cccc2ccccc12 (stereo not drawn)	-3.1	.	.	.	0.055
Cc1cccc2c(C(=O)Nn3cnnc3)cc(-c3ccccc3Cl)nc12	.	.	.	.	/
Cc1nn(Cc2c(F)c(F)c(F)c(F)c2F)c(C)c1NC(=O)c1cccc(COc2ccc(Cl)cc2)c1	.	.	.	.	/
